Experimental findings from PubChem BioAssay (NCI) are described below.

The panel holds about 83,000 compounds, 20% with a hit somewhere; the sample as a whole holds those more often.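 48-hour exposure, single concentration, 96-well plates; percent growth endpoint where 0 means no net growth. Active: below 10.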 A number with no mark means an inactive call. Activity calls are given as the source filed them.

What all share (assay): NCI-60 one-dose screen, 48 h (100 = growth as untreated, 0 = no growth, -100 = all killed)
What all share (conditions): 10 µM

Test [1] deals with MALME-3M melanoma.
For test [2], the system named is MDA-MB-231 breast.
The subject of test [3] is SF-268 CNS.
The test system of test [4] is SF-295 CNS.
Test [5] has as its system SF-539 CNS.
Test [6] relates to UACC-257 melanoma.
The test system of test [7] is M14 melanoma.
The test system of test [8] is HT29 colon.
Test [9] relates to SNB-75 CNS.
Test [10] relates to SNB-19 CNS.
In test [11] the test system is U251 CNS.
In test [12] the test system is PC-3 prostate.
The test system of test [13] is SK-MEL-5 melanoma.
Test [14] concerns UACC-62 melanoma.
For test [15], the system named is LOX IMVI melanoma.
In test [16] the test system is SK-MEL-28 melanoma.
Test [17] deals with SK-MEL-2 melanoma.
The subject of test [18] is K-562 leukemia.
The test system of test [19] is RXF 393 renal.
Test [20] relates to HCT-15 colon.

For the molecule `CCn1cc(C(=O)O)c(=O)c2cnc(N3CCCC3)nc21`, the growth in test [1] was 92.8%; in test [2], 106%; in [3] it was 116%; in test [4], 94.7%; in test [5], 100%; in test [6], 97.2%. Moreover, the growth is 96.9% in [7]; 111% in test [8]; 88.1% in [9]; 105% in test [10]; 103% in test [11]; 102% in test [12]. The growth in [13] is 102%; in [14], 108%; in test [15], 99.3%; in [16] it was 113%; in [17], 97.7%.

In the case of `O=C(NC(Cc1ccc(O)cc1)C(=O)N=Nc1c(O)[nH]c2ccccc12)c1ccccc1` (stereo not given), the growth in [18] was 107%; in test [2], 110%; in [19], 108%; in [3], 97.8%; in [4], 97.4%; in test [5], 98.3%. Also, the growth in test [6] was 97.5%; in [7], 94%; in [20], 103%; in test [8], 101%; in test [9], 96.2%; in test [11], 97.7%. The growth is 98.5% in test [12]; 92.4% in [13]; 88.1% in test [14]; 89.1% in test [15]; 109% in [16].

Consider `COc1cccc(C2C3=C(COC3=O)N(CCO)c3cc(OC)ccc32)c1` (stereo not given), for which the growth in test [18] was 17.1%; in test [2], 8.33% (active); in [19], 15.9%; in test [3], 31.6%; in test [4] it was -20.3% (active); in test [5], -6.71% (active). In addition, the growth was 6.29% (active) in test [7]; 11.3% in [20]; -8.66% (active) in test [8]; 27.2% in test [9]; 33.3% in test [10]; 12.7% in test [11]. The growth in test [12] was 26.9%; in test [13], -3.6% (active); in [14], 14.6%; in test [15], 23.9%; in test [16], 56.1%.

As for `CCOC(=O)CNC(=O)CCCCSc1ncnc2nc[nH]c12`, the growth in test [18] was 85.7%; in test [2] it was 108%; in [3] it was 113%; in test [4], 127%; in test [5] it was 91.2%; in test [6], 81.2%. Further, the growth was 100% in [7]; 101% in [20]; 103% in test [8]; 95.3% in [9]; 109% in test [10]; 106% in test [11]. The growth was 91% in test [12]; 93.4% in [13]; 94.9% in test [14]; 102% in test [15]; 110% in test [16]; 97.6% in test [17].

Turning to `COc1cc(NC(=O)CSc2nc3ccccc3c(=O)n2CCc2ccccc2)cc(OC)c1OC`, the growth in test [2] was -17% (active); in test [3], 13.9%; in test [4], 51.6%; in [5], -50% (active); in test [6], 39.2%; in [7], 41.9%. The growth was 89% in test [20]; 15.4% in test [8]; -26.7% (active) in test [9]; -12.5% (active) in [11]; 41.8% in test [12]; -41.9% (active) in [13]. Further, the figures for the growth in test [14], in test [15] and in test [17] were 25.3%, 30.6% and -2.19% (active), respectively.

Regarding `CCN1CCC(CCOC)(CN2c3ccccc3Sc3ccc(Cl)cc32)C1` (stereo not given), the growth in [18] is -15.2% (active); in test [2] it was 35%; in test [19] it was 37.3%; in test [3], 63.3%; in [4] it was 72.4%; in test [5], 78%. Further, the growth in test [6] was 24.6%; in test [7], -65.9% (active); in test [20], 49.1%; in [8], 7.66% (active); in test [9], 47.8%; in test [11], 40.5%. Besides, the growth is 35.7% in test [12]; -49.1% (active) in test [13]; -46.7% (active) in [14]; -5.49% (active) in test [15]; 58.2% in test [16]; 88.5% in [17].

Regarding `Oc1[nH]c2ccc(Cl)cc2c1/C=c1/ccc2c(c1)N=C(c1cccs1)N=2`, the growth is 30.9% in test [18]; 91.2% in test [2]; 49.7% in test [19]; 41.4% in test [4]; 81.3% in [5]; 48.5% in test [6]. Moreover, the growth in test [7] is 77.1%; in [20], 55.4%; in test [8], 43.8%; in test [9] it was 6.31% (active); in test [11], 61.3%; in test [12] it was 62.5%. Further, the growth is 52.8% in test [13]; 53.6% in [14]; 42.5% in [15]; 71.1% in [16]; 73.5% in test [17].

Take `CC(=O)c1cc(Cl)ccc1O`: the growth in test [18] was 103%; in test [2], 100%; in [19], 106%; in test [3], 104%; in [4], 94.1%; in test [5] it was 89.1%. Also, the growth is 110% in test [6]; 106% in test [7]; 98.9% in test [20]; 106% in test [8]; 95.4% in test [9]; 91.1% in test [12]. Also, the growth in [13] was 103%; in test [14], 108%; in [15], 102%; in test [16], 109%; in test [17], 110%.

As to `CN(C)CCS(=O)(=O)CCN(C)C`, the growth in [1] is 117%; in test [2], 88.5%; in test [19], 99.2%; in test [3], 107%; in test [4], 110%; in [5], 100%. Moreover, the growth was 110% in [6]; 96.7% in test [7]; 103% in test [20]; 109% in test [8]; 110% in [9]; 103% in [10]. Also, the growth in test [11] is 104%; in [12], 102%; in [13], 98.7%; in test [14] it was 97.8%; in [15], 105%; in [16] it was 108%. In [17], the growth was 106%.
